Only some compounds are listed: those with a hit (about 7.4% of all), similar ones and a draw of the others.
SNCA expr inh: inhibitors of alpha-synuclein (SNCA) gene expression; HEK-293 SNCA-luciferase knock-in, luminescence, 24 h; Potency, µM (doses to about 57.2 µM), inactives show at the top dose activity change, negative = inhibition, hits mostly inhibitors; actives 0.17% (n = 140,000);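 further: plate controls were DMSO cells for no effect and cell-free wells for full effect; nearly all actives have a fitted effect of over 45% in size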
NIH3T3 tox: cytotoxic compounds in NIH 3T3 cells. NIH 3T3 viability, CellTiter-Glo ATP luminescence, 48-72 h. Potency, µM (series often up to 96.7 µM), without a hit: at the highest dose activity change, negative = cytotoxicity, hits mostly inhibitors. actives 4.3% (n = 94,000). AID 1345082; further: on the % scale 0 is the no-effect control and ±100 the full control effect; nearly all actives have a fitted effect of over 55% in size
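Cytotoxicity is measured as loss of cellular ATP: NIH 3T3 cells (400/well) are exposed to compound for 48 or 72 hr at 37 °C, then CellTiter-Glo luminescence is imaged after 10 min at room temperature.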
FLuc inh-1: inhibitors of firefly (Photinus pyralis) luciferase. P08659. purified P. pyralis luciferase, luminescence, biochemical. Potency, µM (highest dose often 115 µM), most hits filed as inhibitors. actives 2.5% (n = 76,000). AID 1347043; further: on the % scale 0 is the no-effect control and ±100 the full control effect; nearly all actives have a fitted effect of over 65% in size
Target sequence (P08659 whole entry, looked up): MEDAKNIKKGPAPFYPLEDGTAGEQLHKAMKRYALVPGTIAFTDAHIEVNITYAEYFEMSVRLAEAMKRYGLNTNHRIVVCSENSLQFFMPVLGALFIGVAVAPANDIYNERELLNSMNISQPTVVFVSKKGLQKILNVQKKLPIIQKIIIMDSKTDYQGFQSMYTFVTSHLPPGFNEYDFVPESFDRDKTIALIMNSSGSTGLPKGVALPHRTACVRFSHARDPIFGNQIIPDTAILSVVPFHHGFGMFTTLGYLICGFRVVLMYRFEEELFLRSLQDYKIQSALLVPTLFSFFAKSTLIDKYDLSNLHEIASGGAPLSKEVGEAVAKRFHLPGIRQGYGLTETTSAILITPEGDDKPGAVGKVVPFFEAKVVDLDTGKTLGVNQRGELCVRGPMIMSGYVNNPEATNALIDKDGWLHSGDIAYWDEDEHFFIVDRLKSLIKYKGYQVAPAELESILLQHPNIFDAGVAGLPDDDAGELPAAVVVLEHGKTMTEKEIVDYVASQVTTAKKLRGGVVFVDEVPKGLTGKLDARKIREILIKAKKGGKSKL
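Inhibitors were tested against purified firefly luciferase in a biochemical, low-substrate format (both substrates at 10uM) and luminescence measured with a CCD imager.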
HEK293 tox: HEK 293 cell cytotoxicity | AID 1345083 | actives 6.6% (n = 94,000) | HEK 293 viability, ATP luminescence (CellTiter-Glo), 48-72 h | Potency, µM (top dose mostly 115 µM), inactives show at the highest dose activity change, negative = cytotoxicity, hits mostly inhibitors; further: on the % scale 0 is the no-effect control and ±100 the full control effect; nearly all actives have a fitted effect of over 60% in size
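HEK 293 cells seeded at 250 cells/well were exposed to compound for 48 or 72 hr at 37 degree Celsius. Viability taken as ATP content by CellTiter-Glo luminescence.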
HEK293 viab: cell viability loss counter-screen. HEK-293-SNCA-luc viability, GF-AFC fluorescence, 24 h. Potency, µM (titrated, usually from 57.1 µM), for the others: at the highest dose activity change, negative = cytotoxicity, most hits filed as cytotoxic. actives 0.12% (n = 150,000);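 further: 0% = DMSO-treated cells and -100% = medium-only wells without cells; nearly all actives have a fitted effect of over 30% in size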
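Cytotoxicity counterscreen: after 24 h compound treatment of genome-edited SNCA-luciferase HEK-293 cells, live-cell protease substrate GF-AFC read by fluorescence after 30 min; activity scaled between DMSO (0%) and medium-only (-100%), curves Hill-fitted.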
NPR1 antag: antagonists of human natriuretic peptide receptor Npr1 | HEK293 hNpr1 GloSensor cGMP, ANP-stimulated luminescence | Potency, µM (series often up to 46.3 µM), without a hit: top-dose activity change, negative = inhibition, hits mostly inhibitors | actives 1.6% (n = 76,000); calls by dose curve; further: on the % scale 0 is the no-effect control and ±100 the full control effect; nearly all actives have a fitted effect of over 60% in size
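HEK293 cells stably expressing human Npr1 and cGMP GloSensor pGS-40F, loaded 2 h with 2% GloSensor reagent, given compound 30 min at room temperature. Luminescence read before and 20 min after 0.1 nM hNppA.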
FLuc SDR -ATP: firefly luciferase binding stabilization, ATP absent; shares compounds with FLuc inh-1; Purified FLuc-C-HiBiT, Nano-Glo HiBiT luminescence, no ATP; Potency, µM (highest dose often 32.7 µM), inactives show at the highest dose activation (signal gain), hits mostly activators; actives 7.8% (n = 1,300); further: nearly all actives have a fitted effect of over 55% in size
FLuc SDR ATP: firefly luciferase binding stabilization, ATP added | Potency, µM (titrated, usually from 32.7 µM), for the others: at the highest dose activation (gain of signal), usual class: activators | actives 8.7% (n = 1,300) | AID 1963319 | purified FLuc-C-HiBiT + ATP, HiBiT complementation luminescence | shares compounds with FLuc inh-1;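 further: signal reports ligand binding via conformational change of the enzyme rather than luciferase catalysis; % of control where 0% means no effect; nearly all actives have a fitted effect of over 55% in size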
FLuc inh-2: blocks firefly luciferase enzymatic activity. Potency, µM (doses to about 32.7 µM), inactives show top-dose activity change, negative = inhibition, actives largely listed as inhibitors. shares compounds with FLuc inh-1. purified FLuc-C-HiBiT enzyme, luciferin luminescence. actives 42% (n = 1,300); further: on the % scale 0 is the no-effect control and ±100 the full control effect; nearly all actives have a fitted effect of over 70% in size
* hit, by the source's call; i = inactive; u = inconclusive; x = no result shown; [ ] = another dose, or the depositor's remark. Unless noted, the call rests on the fitted dose curve; in most records, active means well fitted curve in the direction sought with a large enough effect; inconclusive means small, poorly fitted or top-dose-only effect, or another doubt; inactive means no such curve, though single readings can be large; an effect the other way counts as inactive or inconclusive. Potency means the concentration at half of the fitted maximal effect.

SMILES | SNCA expr inh | NIH3T3 tox | FLuc inh-1 | HEK293 tox | HEK293 viab | NPR1 antag | FLuc SDR -ATP | FLuc SDR ATP | FLuc inh-2
O=C(Nc1ccc(F)cc1)c1ccc2nnc(-c3ccc(Cl)cc3)n2c1 | 11% | u | x | u | 2% | x | x | x | x
COc1cccc(-c2nc3cc(NC(=O)c4ccc(F)c(C#N)c4)ccc3s2)c1 | x | x | x | x | x | x | 15% | 12% | -7%
Cn1ccc(NC(=O)C2(C)CCCc3cnc(Nc4ccccc4)nc32)n1 (stereo not given) | -14%[87.6 µM] | u | i | u | -19%[87.6 µM] | 8%[70.6 µM] | x | x | x
CCCC(=O)N1CCN(c2ccnc3ccnn23)CC1 | 10%[87.6 µM] | -9%[138 µM] | x | 2%[172 µM] | 9%[87.6 µM] | x | x | x | x
COc1ccc(C(=O)NCCn2cccc2-c2nc(-c3ccccc3)no2)cc1F | -5% | -20% | i | -2% | -1% | -16% | x | x | x
CCS(=O)(=O)c1ccccc1C(=O)Nc1ccc(-c2nc3ccccc3s2)cc1 | 112% | x | x | x | -15% | x | 19% | 8% | -9%
COc1ccc(-c2nnc(SCC(=O)Oc3cc(C)ccc3C)o2)cc1 | 20% | x | x | x | -11% | x | x | x | x
COc1ccc(-c2cc3c(cn2)CN(Cc2cccnc2)CCN3)cc1OC | 46%[87.6 µM] | -27%[138 µM] | 5.6µM* | u | 2%[87.6 µM] | 2%[70.6 µM] | u | 17%[49.3 µM] | 14µM*
CCc1ccc(CN2CCC3(CC2)Cc2ccccc2CNC3=O)cc1 | -9% | u | x | u | -18% | x | x | x | x
CNC(=O)c1cc(C2CC2)nc2c1c(C1CCCN(C(=O)c3ccccc3F)C1)nn2C (stereo not given) | x | -26% | x | i | x | x | x | x | x
CN1CCC(Cc2ccc(C(=O)N3CCCC3)cc2)CC1 | -16% | 0% | i | -8% | -3% | -3% | x | x | x
COc1ccc(C(=O)NC2CCCN(c3cc(-c4ccc(Cl)cc4)[nH]n3)C2)cc1 (stereo not given) | 14% | 35µM* | u | u | -23% | -25% | x | x | x
COc1ccccc1Nc1ccnc(N2CCC(NC(=O)c3ccccc3F)CC2)n1 | -6% | -27% | x | u | 3% | x | x | x | x
O=C(Nc1ccccc1)N1CCN(C(=O)c2nc3cccnc3n(CCc3ccccc3)c2=O)CC1 | -4% | u | x | -22% | -4% | x | x | x | x
O=C(O)c1cccc(-c2noc(-c3ccccc3C(F)(F)F)n2)c1 | x | x | x | x | x | x | 25% | 0.12µM* | 0.062µM*
CCOC(=O)C1CCN(C(=O)c2nc3sccn3c2-c2ccncc2)CC1 | 2% | -16% | x | i | u | x | x | x | x
COc1ccc(-c2nnc(SC(C)C(=O)O)o2)cc1 (stereo not given) | 11% | x | x | x | 14% | x | u | u | u
COc1ccc(-c2nccc3c(=O)cc(N4CCN(C)CC4)oc23)cn1 | 11%[87.6 µM] | u | i | i | 12%[87.6 µM] | -1%[70.6 µM] | x | x | x
COc1ccc(-c2cc(C(=O)NCC(C)C)c3c(C4CCNC4)noc3n2)cc1 (stereo not given) | 12% | u | x | u | 1% | x | x | x | x
Cc1ccc(-n2ncc3c(N4CCN(c5ccc(F)cc5)CC4)ncnc32)cc1 | -1% | x | x | x | 1% | x | x | x | x
Cc1cccc2nc(C(=O)N3CCC4(CC3)CC(c3ccccc3)CN(C)C4)cn12 (stereo not given) | u | -2% | i | u | -2% | 3% | x | x | x
CC1(CCCCc2ccccc2)COc2ccc(C(=O)NCc3cccnc3)cc2N1 (stereo not given) | -16%[87.6 µM] | u | i | u | 9%[87.6 µM] | -20%[70.6 µM] | x | x | x
CCN(CC)CCOc1ccc(-c2nc3cc(Cl)ccc3s2)cc1 | x | x | x | x | x | x | 21%[65.7 µM] | 13%[65.7 µM] | u
COC(=O)NC1CCN(Cc2cccc(-c3ccccc3OC)c2)CC1 | 8% | -27% | x | u | 12% | x | x | x | x
Cc1ccc(NC(=O)c2ccc3nc(-c4cccc(C)n4)oc3c2)cc1 | -2%[87.6 µM] | -12%[138 µM] | x | u | 17%[87.6 µM] | x | x | x | x
SMILES | SNCA expr inh | NIH3T3 tox | FLuc inh-1 | HEK293 tox | HEK293 viab | NPR1 antag | FLuc SDR -ATP | FLuc SDR ATP | FLuc inh-2
COc1ccc(-c2cc(C(=O)NCc3cccc(Cl)c3)c3cnn(C)c3n2)cc1 | -4% | u | x | -25% | -15% | x | x | x | x
O=C(Nc1ccc(-c2nc3ccccc3s2)c(O)c1)c1ccc(Br)cc1 | u | x | x | x | 13% | x | 15% | 10% | 5%
Cc1ccc(NC(=O)Nc2ccc(C)n(CC(=O)NCCC(C)C)c2=O)cc1 | 1% | 35µM* | 0.56µM* | 28µM* | -3% | u | u | u | 1.1µM*
Cc1ccc(/C=C/c2nc3ccccc3n2S(=O)(=O)c2ccc(Br)cc2)cc1 | u | x | x | x | -8% | x | 1.8µM* | u | 0.62µM*
Cc1ccc(C)c(NC(=O)C2CCN(c3cc(C(F)(F)F)ncn3)CC2)c1 | -20% | u | i | u | 0% | -21% | x | x | x
Cc1ccc(C(=O)NC2CCCN(Cc3cccc(-c4ccc(C)c(Cl)c4)c3)C2)cc1 (stereo not given) | -22% | 0% | x | i | 11% | x | x | x | x
O=C(Cc1ccccc1)NC1CCN(c2ccnc3ccnn23)C1 (stereo not given) | -5%[87.6 µM] | u | x | u | 15%[87.6 µM] | x | x | x | x
C[S+](=O)([O-])c1ccc(-c2nnc3ccc(C(=O)NCc4cccc(Cl)c4)cn23)cc1 | 12% | u | x | u | -2% | x | x | x | x
Cc1ccccc1C(=O)N1CCC(C(=O)N2CCC(N3CCOC3=O)CC2)CC1 | 0% | -16% | x | -5% | 7% | x | x | x | x
O=C(NCc1cccc(Cl)c1)c1cn2cc(-c3ccccc3)sc2n1 | 4% | u | x | u | -3% | x | x | x | x
COc1ccc(-c2cc(N3CCCC(NC(=O)c4ccncc4)C3)n[nH]2)cc1 (stereo not given) | 14% | 4% | 13µM* | u | 4% | -4% | 24% | 17% | u
O=C(c1ccccc1F)N1CCC(N2CC3(CCCC3)C2c2ccccc2)CC1 (stereo not given) | -24% | u | x | u | -2% | x | x | x | x
O=C(c1ccc(CSc2nc3ccncc3n2Cc2ccc(F)cc2)cc1)N1CCCCCC1 | -11% | x | x | x | -19% | x | x | x | x
Cc1ccc(C(=O)N2CCCC(C(=O)N3CCC4(CC3)CC(=O)Nc3ccccc3O4)C2)cc1 (stereo not given) | -2% | -17% | x | u | -10% | x | x | x | x
COc1ccc(-c2noc(N3CCc4ccccc43)n2)cc1 | 60% | -10% | 1.6µM* | 0% | -1% | u | 25% | u | 3.1µM*
